# Assay results: PubChem BioAssay (NCATS)
# Inconclusive results are not listed. A structure can be active in one record and inactive in another. The list shows a part of the results. Calls of active or inactive are those of the source. Unless noted, calls follow the shape of the dose curve; as a rule, active = well fitted curve in the direction sought with a large enough effect; inconclusive = small, poorly fitted or top-dose-only effect, or another doubt; inactive = no such curve, though single readings can be large; an effect the other way counts as inactive or inconclusive.
# Tests used:
# [1] = molecular target: Calcium and integrin-binding protein 1 (Homo sapiens) (UniProt Q99828); test: Primary qHTS for Identification of Calcium Integrin Binding Protein 1 (CIB1) Competitor (AID 1508620);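 also: GST tagged CIB1 binding a fluorescein labelled alphaIIb integrin peptide tracer; top concentration of the series differs between compounds; % is scaled to controls: 0 for no effect and ±100 for the full control effect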
# Summary of the method: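 Fluorescence polarization competition: GST-tagged CIB1 (1 uM final) preincubated with compound 15 min at room temperature, then FITC-labelled alphaIIb peptide (100 nM final) added. After 15 min at room temperature, polarization read at Ex 480/Em 540.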
# [2] = molecular target: Rap guanine nucleotide exchange factor 3 (Homo sapiens) (UniProt O95398); test: Confirmatory qHTS for antagonist of cAMP-regulated guanine nucleotide exchange factor 3 (EPAC1) (AID 1645880); also: nearly all actives have a fitted effect of over 55% in size; also: potency is read from the fitted curve at half-maximal effect;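 as to activity, negative = inhibition: plate controls were DMSO only for no effect and full effect of the ATA control for full effect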
# Summary of the method: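 Nucleotide exchange uses 100 nM EPAC1, 250 nM RAP1B-BODIPY-GDP and 50 uM GDP, with compounds in a concentration-titration series. After 5 min at room temperature, fluorescence (480 nm ex/540 nm em) is read every 5 min for 30 min. Data are normalized to control ATA and DMSO.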
# [3] = molecular target: Rap guanine nucleotide exchange factor 3 (Homo sapiens) (UniProt O95398); test: Confirmatory qHTS for agonist of cAMP-regulated guanine nucleotide exchange factor 3 (EPAC1) (AID 1645881);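 also: EPAC1 catalysed release of BODIPY-GDP from Rap1B seen as fluorescence loss; 100% = effect of cAMP agonist control; nearly all actives have a fitted effect of over 75% in size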
# [4] = molecular target: Rap guanine nucleotide exchange factor 4 (Homo sapiens) (UniProt Q8WZA2); test: Confirmatory qHTS for agonist of cAMP-regulated guanine nucleotide exchange factor 4 (EPAC2) (AID 1645884);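 also: nucleotide exchange releases bodipy-GDP from Rap1 and this lowers its fluorescence; % is scaled to controls: 0 for no effect and ±100 for the full control effect; nearly all actives have a fitted effect of over 65% in size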
# [5] = molecular target: Rap guanine nucleotide exchange factor 4 (Homo sapiens) (UniProt Q8WZA2); test: Confirmatory qHTS for antagonist of cAMP-regulated guanine nucleotide exchange factor 4 (EPAC2) (AID 1645885); also: nearly all actives have a fitted effect of over 25% in size
# [6] = molecular target: Lysosomal alpha-glucosidase (Homo sapiens) (UniProt P10253); test: Confirmation of Inhibitors and Activators of Purified Human alpha-Glucosidase (AID 2115; active = well fitted curve in either direction with a large enough effect)
# Summary of the method: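 Purified human enzyme (4 nM) with 4-methylumbelliferyl-alpha-D-glucopyranoside (400 uM), compounds up to 77 uM, in citrate/phosphate buffer pH 5.0 with 0.005% Tween-20. After 20 min at RT, stopped at pH 10; fluorescence ex 365/em 440 nm; AC50 from Hill fits.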
# [7] = AP1 Signaling Pathway (AID 357; active = well fitted curve in either direction with a large enough effect, not every such curve was filed as active;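 also: ME-180 reporter cells stimulated with EGF at its EC50 level; % is scaled to controls: 0 for no effect and ±100 for the full control effect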); details: ME-180 AP-1-bla reporter, EGF-induced, beta-lactamase ratio, 5 h; at 7.69 µM (top of the series) unless noted
# Summary of the method: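 Read-out was the 460nm/530nm emission ratio (excitation 405nm) after CCF4 loading for 2.5 hours at room temperature. Cells carried an AP-1-driven beta-lactamase reporter, were stimulated with EC50 EGF plus compound for 5 hours, and AC50 values came from titrations.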
# [8] = Stat Signaling Pathway (AID 446; active = well fitted curve in either direction with a large enough effect, not every such curve was filed as active;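 also: ME-180 cervical cancer cells given 40 pM IL-6 alongside compound; SIE-controlled beta-lactamase reporter measured as 460/530 nm FRET emission ratio; % is scaled to controls: 0 for no effect and ±100 for the full control effect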); details: ME-180 (cervical carcinoma) SIE beta-lactamase reporter, IL-6 stimulated, 5 h; at 7.69 µM (top of the series) unless noted
# Summary of the method: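 IL-6/STAT signaling read in ME-180 cells via an SIE beta-lactamase reporter. Stimulus was 40 pM IL-6 (its AC50) for 5 hrs, so both activation and inhibition register.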
# [9] = molecular target: Glucocorticoid receptor (Homo sapiens) (UniProt P04150); test: GR-GFP Redistribution (AID 450;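 active = compounds whose dose series gives a full or clear partial fitted curve of increased nuclear translocation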; also: potency is read from the fitted curve at half-maximal effect); details: U2OS GR-GFP nuclear translocation, laser cytometry, 2 h
# [10] = NFAT Signaling Pathway (AID 444; active = well fitted curve in either direction with a large enough effect, not every such curve was filed as active;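 also: carbachol stimulus at about its EC50 of 1 µM final; % is scaled to controls: 0 for no effect and ±100 for the full control effect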); details: Jurkat NFAT-bla M1, carbachol, beta-lactamase ratio, 5 h; at 7.69 µM (top of the series) unless noted
# Summary of the method: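 Jurkat cells with NFAT-driven β-lactamase reporter and co-expressed M1 receptor, stimulated with carbachol (final 1 uM, ~EC50), compound titration, 5 h at 37 °C. CCF4 loaded 1 h at RT; 460/530 nm ratio gave %activity and AC50.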
# [11] = molecular target: Mitogen-activated protein kinase 10 (Mus musculus) (UniProt Q61831); test: JNK3 AlphaScreen Assay (AID 530; active = well fitted curve in either direction with a large enough effect, not every such curve was filed as active)
# Summary of the method: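 qHTS format: compounds tested as titrations against IL-1beta/TNF-alpha-activated HepG2 lysate JNK3 with biotin-GST-cJun substrate and 10 uM ATP at room temperature. Loss of anti-phospho-cJun AlphaScreen signal indicates inhibition.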
# [12] = molecular target: DNA repair nuclease/redox regulator APEX1 (Homo sapiens) (UniProt P27695); test: Confirmation qHTS Assay for Inhibitors of the Human Apurinic/apyrimidinic Endonuclease 1 (APE1) (AID 2572); details: purified APE1, fluorogenic abasic-site DNA cleavage; also: potency is read from the fitted curve at half-maximal effect; nearly all actives have a fitted effect of over 30% in size
# Summary of the method: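 Readout: kinetic fluorescence (Ex 525, Em 598 nm) from APE1 incision of a 5'-TAMRA, 3'-BHQ-2 duplex containing a THF abasic site at 50 nM final. Compound preincubation 15 min, room temperature.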
# [13] = molecular target: Lethal(3)malignant brain tumor-like protein 1 (Homo sapiens) (UniProt Q9Y468); test: qHTS Assay for the Inhibitors of L3MBTL1: Hit Validation (AID 540279); details: L3MBTL1 methyl-lysine binding inhibition, biochemical qHTS; also: potency is read from the fitted curve at half-maximal effect; nearly all actives have a fitted effect of over 70% in size
# Summary of the method: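 L3MBTL1 (50 nM final) preformed 30 min with biotinylated H3(1-15)K9me1 peptide (75 nM), then compound 30 min at room temperature. Streptavidin donor and nickel chelate acceptor AlphaScreen beads (10 ug/mL each final) added for 30 min before read.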
# [14] = qHTS Assay for the Inhibitors of L3MBTL1: Hit Validationin AlphaScreen Counterscreen (AID 602224); also: 0% is about no effect
# Summary of the method: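 Primary-screen actives were tested against a bead-bridging control: 1 nM biotinylated His6 joined streptavidin donor and nickel acceptor beads (10 ug/mL each). Incubations were 15 min with compound, then 30 min with beads, both at room temperature.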
# [15] = molecular target: Phosphoglycerate kinase, glycosomal (Trypanosoma brucei brucei) (UniProt P07378); test: qHTS for inhibitors of Phosphogylcerate Kinase: Hit Validation Screen (AID 686980); details: TbPGK coupled GAPDH assay, Kinase-Glo luminescence; also: potency is read from the fitted curve at half-maximal effect; nearly all actives have a fitted effect of over 65% in size
# Summary of the method: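 Luminescent ATP detection (Kinase-Glo Plus) follows a 60-minute room-temperature incubation, with wells lacking PGK as controls. Buffer: 100 mM TEA (pH 7.6), 5 mM MgCl2, 0.01% Tween-20. Coupling enzyme GAPDH (100 nM final) supplies unstable 1,3-BPG in-well.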
# [16] = molecular target: DNA polymerase iota (Homo sapiens) (UniProt Q9UNA4); test: qHTS for Inhibitors of Polymerase Iota: Confirmatory Assay for Cherry-picked Compounds (AID 720496); details: Pol iota primer extension, TAMRA/BHQ fluorescence; also: potency is read from the fitted curve at half-maximal effect
# Summary of the method: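 Read-out is TAMRA fluorescence (525 nm excitation, 598 nm emission) at 0 and 10 min. It reflects strand displacement from a BHQ-2-quenched template by 10 nM Pol iota, with 50 nM final substrate after 15 min compound preincubation.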
# [17] = molecular target: Bifunctional 3'-5' exonuclease/ATP-dependent helicase WRN (Homo sapiens) (UniProt Q14191); test: qHTS for Inhibitors of WRN Helicase: Confirmatory Assay for Cherry-picked Compounds. (AID 720497); details: WRN helicase DNA unwinding, fluorescence kinetic; also: potency is read from the fitted curve at half-maximal effect; nearly all actives have a fitted effect of over 65% in size
# Summary of the method: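 Kinetic fluorescence helicase read-out (525 nm excitation, 598 nm emission) on a forked duplex substrate at 100 nM with 2 mM ATP. Enzyme: 20 nM WRN, exposed to compound for 15 min at room temperature. Responses normalized to buffer-only and positive-control wells.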
# [18] = qHTS for Inhibitors of WRN Helicase: Thiazole Orange DNA Binding Counterscreen (AID 720499);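 also: drop in dye fluorescence marks compound binding to DNA; % is scaled to controls: 0 for no effect and ±100 for the full control effect; nearly all actives have a fitted effect of over 60% in size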
# Summary of the method: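 Readout: ThO fluorescence, ex 480 nm/em 530 nm. Mix: 50 nM unlabeled DNA, 100 nM ThO. Compounds pintooled in, 15 min RT before reading.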
# [19] = molecular target: DNA polymerase kappa (Homo sapiens) (UniProt Q9UBT6); test: qHTS for Inhibitors of Polymerase Kappa: Confirmatory Assay for Cherry-picked Compounds (AID 720501); details: purified Pol-kappa, fluorescent strand-displacement substrate; also: potency is read from the fitted curve at half-maximal effect
# Summary of the method: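 10 nM human Pol-kappa was preincubated with compound 15 min at room temperature, then 50 nM (final) primer/template substrate with TAMRA-labeled reporter strand and BHQ-2-labeled template added. Fluorescence (Ex 525, Em 598 nm) read at 0 and 10 min.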
# [20] = molecular target: DNA polymerase eta (Homo sapiens) (UniProt Q9Y253); test: qHTS for Inhibitors of Polymerase Eta: Confirmatory Assay for Cherry-picked Compounds (AID 720502); details: Pol eta primer extension, TAMRA/BHQ fluorescence, 10 min; also: potency is read from the fitted curve at half-maximal effect
# Summary of the method: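 Enzyme at 10 nM is mixed with pin-transferred compound and left 15 min at room temperature. Substrate (50 nM final) is then added, and plates are read at 0 min and after 10 min.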
# [21] = molecular target: RecQ-like DNA helicase BLM (Homo sapiens) (UniProt P54132); test: qHTS for Inhibitors of WRN Helicase: BLM Helicase Counterscreen for WRN Inhibitors (AID 720503); details: Recombinant BLM helicase DNA unwinding, red fluorescence; also: potency is read from the fitted curve at half-maximal effect; nearly all actives have a fitted effect of over 60% in size
# Summary of the method: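 Steps: compounds added to 1 nM BLM in pH 8.0 Tris buffer with 2 mM MgCl2; 15 min room-temperature incubation; substrates added (100 nM DNA, 2 mM ATP final); discontinuous kinetic fluorescence measurement, reads spaced 15 min.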
# [22] = qHTS profiling of the MIPE4 collection as inhibitors of Plasmodium falciparum (3D7) proliferation (AID 743344; call rule not given here;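 also: scaled between DMSO vehicle wells and 0.29 µM artemisinin as full inhibition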); details: P. falciparum 3D7 in erythrocytes, SYBR Green DNA fluorescence, 72 h; at 28.5 µM (top of the series)
# Summary of the method: (§1)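 Erythrocytes infected with P. falciparum (0.3% parasitemia, 2.5% hematocrit) incubated with compounds 72 h at 37 C, 5% CO2. Lysis with saponin/Triton buffer containing SYBR Green I, overnight at room temperature in the dark; DNA fluorescence (485/535 nm) normalised to 0.29 uM artemisinin and DMSO.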
# [23] = qHTS profiling of the MIPE4 collection as inhibitors of Plasmodium falciparum (DD2) proliferation (AID 743345; call rule not given here); details: P. falciparum Dd2 in erythrocytes, SYBR Green DNA, 72 h; at 28.5 µM (top of the series)
# Summary of the method: as §1
# [24] = qHTS profiling of the MIPE4 collection as inhibitors of Plasmodium falciparum (DD2) proliferation (Rep 2) (AID 743346; call rule not given here); details: P. falciparum Dd2 in erythrocytes, SYBR Green DNA, 72 h; at 28.5 µM (top of the series)
# Summary of the method: as §1
# [25] = qHTS profiling of the MIPE4 collection as inhibitors of Plasmodium falciparum (HB3) proliferation (AID 743347; call rule not given here;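 also: plate controls were DMSO vehicle wells for no effect and artemisinin wells for full effect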); details: P. falciparum HB3 in erythrocytes, SYBR Green DNA, 72 h; at 28.5 µM (top of the series)
# Summary of the method: as §1
# [26] = molecular target: Phospholipid hydroperoxide glutathione peroxidase GPX4 (Homo sapiens) (UniProt P36969); test: Primary qHTS Assay for Inhibitors of Recombinant Selenoprotein Glutathione Peroxidase 4 (GPX4) (AID 1845192); details: outcome: dose series up to 50 µM unless noted; also: % is scaled to controls: 0 for no effect and ±100 for the full control effect; nearly all actives have a fitted effect of over 65% in size
# Summary of the method: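 GR-coupled assay: recombinant GPX4 preincubated 30 min with compound at room temperature; final 200 nM GPX4, 1 mM GSH, 0.5 mM cumene hydroperoxide, 0.5 mM NADPH, 100 nM GR, 0.01% BSA, pH 7.5 Tris. NADPH fluorescence (340/450 nm) read at 0 and 15 min.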
# [27] = qHTS drug screen for cell cycle checkpoint inhibitors in PARPi-resistant BRCA-mutant ovarian cancer cell lines. (AID 1963452; calls by dose curve); details: PEO1/OlaR viability, CellTiter-Glo luminescence, 96 h, stronger effect = lower value
# Summary of the method: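 PEO1, PEO4 and PEO1/OlaR ovarian cancer cells, 600 per well, exposed 96 h at 37C to a dilution series. Viability read by CellTiter-Glo luminescence, normalized to DMSO and empty wells; activity summarized as Z-AUC.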
# Chain of Calcium and integrin-binding protein 1 (Homo sapiens) (Q99828 whole entry, looked up): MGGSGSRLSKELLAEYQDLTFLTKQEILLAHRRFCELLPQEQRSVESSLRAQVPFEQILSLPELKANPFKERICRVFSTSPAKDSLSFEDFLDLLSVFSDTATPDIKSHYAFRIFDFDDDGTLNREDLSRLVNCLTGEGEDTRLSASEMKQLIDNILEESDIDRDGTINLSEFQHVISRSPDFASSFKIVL
# Chain of Rap guanine nucleotide exchange factor 3 (Homo sapiens) (O95398 whole entry, looked up): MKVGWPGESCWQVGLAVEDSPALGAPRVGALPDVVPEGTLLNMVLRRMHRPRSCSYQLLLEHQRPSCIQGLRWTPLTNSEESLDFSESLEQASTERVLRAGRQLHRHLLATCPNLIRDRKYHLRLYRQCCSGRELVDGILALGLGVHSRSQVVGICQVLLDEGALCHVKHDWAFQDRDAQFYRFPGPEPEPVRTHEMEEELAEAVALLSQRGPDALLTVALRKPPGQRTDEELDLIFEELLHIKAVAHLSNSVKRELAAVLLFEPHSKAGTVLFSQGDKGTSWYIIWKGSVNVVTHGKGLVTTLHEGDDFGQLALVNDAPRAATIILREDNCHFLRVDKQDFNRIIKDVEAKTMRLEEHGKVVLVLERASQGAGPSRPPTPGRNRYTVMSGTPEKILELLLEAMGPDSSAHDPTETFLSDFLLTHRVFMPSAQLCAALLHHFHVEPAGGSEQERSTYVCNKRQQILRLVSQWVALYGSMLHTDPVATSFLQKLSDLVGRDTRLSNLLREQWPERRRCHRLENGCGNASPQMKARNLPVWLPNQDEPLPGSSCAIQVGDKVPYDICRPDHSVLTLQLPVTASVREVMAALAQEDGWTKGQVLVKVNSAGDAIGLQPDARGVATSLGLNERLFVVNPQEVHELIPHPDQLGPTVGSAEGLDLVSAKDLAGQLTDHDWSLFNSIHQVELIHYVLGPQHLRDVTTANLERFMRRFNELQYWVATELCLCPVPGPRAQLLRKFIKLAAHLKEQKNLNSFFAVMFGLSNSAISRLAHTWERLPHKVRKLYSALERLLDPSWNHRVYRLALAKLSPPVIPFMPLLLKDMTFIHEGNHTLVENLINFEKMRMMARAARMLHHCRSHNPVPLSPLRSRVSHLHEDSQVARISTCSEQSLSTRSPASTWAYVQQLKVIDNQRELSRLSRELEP
# Chain of Glucocorticoid receptor (Homo sapiens) (P04150 whole entry, looked up): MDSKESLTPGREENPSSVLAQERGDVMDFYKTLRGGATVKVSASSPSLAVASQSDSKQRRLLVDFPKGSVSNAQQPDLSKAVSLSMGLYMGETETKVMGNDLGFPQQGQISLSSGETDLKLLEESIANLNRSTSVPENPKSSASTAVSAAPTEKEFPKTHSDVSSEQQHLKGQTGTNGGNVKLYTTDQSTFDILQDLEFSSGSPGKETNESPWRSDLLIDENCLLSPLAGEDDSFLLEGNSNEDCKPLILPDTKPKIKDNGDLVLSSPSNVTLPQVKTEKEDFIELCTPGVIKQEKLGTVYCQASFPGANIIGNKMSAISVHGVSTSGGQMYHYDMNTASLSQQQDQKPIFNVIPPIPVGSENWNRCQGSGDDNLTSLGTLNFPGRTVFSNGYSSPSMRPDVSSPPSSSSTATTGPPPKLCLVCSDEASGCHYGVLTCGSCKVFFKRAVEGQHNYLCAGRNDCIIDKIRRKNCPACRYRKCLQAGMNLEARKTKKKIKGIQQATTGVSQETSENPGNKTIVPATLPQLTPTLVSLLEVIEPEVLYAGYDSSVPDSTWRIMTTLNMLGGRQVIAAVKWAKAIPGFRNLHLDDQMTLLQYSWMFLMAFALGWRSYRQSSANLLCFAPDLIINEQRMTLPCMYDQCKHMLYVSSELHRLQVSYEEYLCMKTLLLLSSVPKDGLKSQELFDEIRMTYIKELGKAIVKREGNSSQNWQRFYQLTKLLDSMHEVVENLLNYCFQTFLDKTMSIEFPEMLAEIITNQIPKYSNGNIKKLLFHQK
# Chain of Rap guanine nucleotide exchange factor 4 (Homo sapiens) (Q8WZA2 whole entry, looked up): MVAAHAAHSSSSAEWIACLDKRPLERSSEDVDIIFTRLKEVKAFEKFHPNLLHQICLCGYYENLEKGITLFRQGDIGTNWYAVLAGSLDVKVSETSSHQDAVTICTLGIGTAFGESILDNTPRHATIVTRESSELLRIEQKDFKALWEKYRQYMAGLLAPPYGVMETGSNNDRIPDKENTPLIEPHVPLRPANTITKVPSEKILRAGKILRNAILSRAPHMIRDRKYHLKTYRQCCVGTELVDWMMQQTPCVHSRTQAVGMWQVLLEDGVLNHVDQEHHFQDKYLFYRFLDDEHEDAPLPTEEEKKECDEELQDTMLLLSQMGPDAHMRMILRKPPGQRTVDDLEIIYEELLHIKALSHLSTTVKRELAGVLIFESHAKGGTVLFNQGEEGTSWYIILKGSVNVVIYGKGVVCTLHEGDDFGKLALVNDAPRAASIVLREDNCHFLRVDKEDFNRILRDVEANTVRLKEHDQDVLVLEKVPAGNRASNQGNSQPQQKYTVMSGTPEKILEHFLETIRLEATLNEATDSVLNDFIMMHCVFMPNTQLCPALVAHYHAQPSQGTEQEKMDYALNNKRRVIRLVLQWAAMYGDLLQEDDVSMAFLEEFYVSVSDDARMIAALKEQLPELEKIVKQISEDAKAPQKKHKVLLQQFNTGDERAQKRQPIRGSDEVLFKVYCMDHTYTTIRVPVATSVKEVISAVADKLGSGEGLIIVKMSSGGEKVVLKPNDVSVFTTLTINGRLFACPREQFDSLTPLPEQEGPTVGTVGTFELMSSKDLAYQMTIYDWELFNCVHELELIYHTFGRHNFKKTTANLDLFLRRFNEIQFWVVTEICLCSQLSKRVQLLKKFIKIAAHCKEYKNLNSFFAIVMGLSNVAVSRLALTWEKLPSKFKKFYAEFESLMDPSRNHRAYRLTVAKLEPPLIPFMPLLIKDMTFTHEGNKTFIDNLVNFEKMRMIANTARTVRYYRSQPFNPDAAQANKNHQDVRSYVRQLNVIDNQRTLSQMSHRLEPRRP
# Chain of DNA repair nuclease/redox regulator APEX1 (Homo sapiens) (P27695 whole entry, looked up): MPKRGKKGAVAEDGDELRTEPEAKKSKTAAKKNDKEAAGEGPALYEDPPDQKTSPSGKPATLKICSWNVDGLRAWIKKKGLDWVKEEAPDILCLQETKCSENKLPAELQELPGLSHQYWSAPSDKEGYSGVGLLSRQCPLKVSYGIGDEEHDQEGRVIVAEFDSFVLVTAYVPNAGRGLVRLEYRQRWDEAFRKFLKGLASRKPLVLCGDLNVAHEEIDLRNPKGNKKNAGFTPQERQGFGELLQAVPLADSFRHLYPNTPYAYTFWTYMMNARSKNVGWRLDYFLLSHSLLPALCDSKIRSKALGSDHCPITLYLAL
# Chain of Bifunctional 3'-5' exonuclease/ATP-dependent helicase WRN (Homo sapiens) (Q14191 whole entry, looked up): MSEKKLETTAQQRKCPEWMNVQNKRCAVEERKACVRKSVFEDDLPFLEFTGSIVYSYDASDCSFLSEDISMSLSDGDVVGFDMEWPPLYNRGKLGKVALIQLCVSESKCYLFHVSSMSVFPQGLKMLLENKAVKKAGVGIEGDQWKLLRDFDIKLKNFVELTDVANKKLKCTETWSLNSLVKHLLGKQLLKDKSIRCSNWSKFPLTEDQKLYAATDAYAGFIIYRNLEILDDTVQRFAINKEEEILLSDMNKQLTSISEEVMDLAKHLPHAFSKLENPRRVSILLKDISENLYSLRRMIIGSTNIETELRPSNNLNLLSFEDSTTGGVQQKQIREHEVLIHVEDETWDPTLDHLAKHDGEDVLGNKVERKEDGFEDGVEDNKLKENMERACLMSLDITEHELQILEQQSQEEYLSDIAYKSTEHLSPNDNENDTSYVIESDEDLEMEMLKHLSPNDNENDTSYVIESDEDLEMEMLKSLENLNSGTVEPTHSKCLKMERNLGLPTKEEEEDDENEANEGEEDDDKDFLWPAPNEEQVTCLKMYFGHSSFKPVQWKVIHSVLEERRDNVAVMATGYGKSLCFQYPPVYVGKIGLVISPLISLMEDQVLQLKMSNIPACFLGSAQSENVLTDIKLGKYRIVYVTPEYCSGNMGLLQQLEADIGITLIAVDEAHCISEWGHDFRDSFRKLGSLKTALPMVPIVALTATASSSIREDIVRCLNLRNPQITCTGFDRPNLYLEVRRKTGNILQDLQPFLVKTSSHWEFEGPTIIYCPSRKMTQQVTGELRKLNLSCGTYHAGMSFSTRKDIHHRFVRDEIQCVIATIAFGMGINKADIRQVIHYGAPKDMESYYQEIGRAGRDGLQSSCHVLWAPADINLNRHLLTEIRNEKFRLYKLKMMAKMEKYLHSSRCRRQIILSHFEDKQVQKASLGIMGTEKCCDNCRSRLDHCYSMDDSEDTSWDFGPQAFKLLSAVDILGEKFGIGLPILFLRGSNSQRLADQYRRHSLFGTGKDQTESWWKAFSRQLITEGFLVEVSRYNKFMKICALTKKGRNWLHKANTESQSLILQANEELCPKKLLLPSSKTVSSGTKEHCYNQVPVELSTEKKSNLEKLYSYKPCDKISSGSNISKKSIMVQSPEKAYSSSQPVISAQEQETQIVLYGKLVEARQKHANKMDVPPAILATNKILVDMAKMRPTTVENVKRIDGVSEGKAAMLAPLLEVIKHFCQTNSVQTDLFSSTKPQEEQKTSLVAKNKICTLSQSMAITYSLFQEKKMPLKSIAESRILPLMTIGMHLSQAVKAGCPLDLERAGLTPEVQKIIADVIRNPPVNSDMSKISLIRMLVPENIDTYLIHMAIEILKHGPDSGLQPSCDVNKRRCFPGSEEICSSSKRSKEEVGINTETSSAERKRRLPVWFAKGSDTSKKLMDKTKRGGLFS
# Chain of Phospholipid hydroperoxide glutathione peroxidase GPX4 (Homo sapiens) (P36969 whole entry, looked up): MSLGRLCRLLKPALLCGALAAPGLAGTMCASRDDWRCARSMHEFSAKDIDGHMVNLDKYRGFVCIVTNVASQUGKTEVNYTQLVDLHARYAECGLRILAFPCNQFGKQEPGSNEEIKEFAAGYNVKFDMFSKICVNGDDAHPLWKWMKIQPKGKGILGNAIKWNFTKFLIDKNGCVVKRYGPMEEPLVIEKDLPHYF
structure (smiles),measurement,setting,value
CCN(CC)C(=O)CC(c1ccc2c(c1)OCO2)c1c(O)cc(OC)cc1OC (stereo not given),Potency,[1],inactive
same,Potency,[2],inactive
same,outcome,[3],inactive
same,outcome,[4],inactive
same,Potency,[5],inactive
CC(=O)c1ccc(N2CCN(S(=O)(=O)c3ccc4c(c3)C(Cl)(Cl)C(=O)N4)CC2)cc1,Potency,[6],32.6 µM (active) and inactive
same,Potency,[1],inactive
same,Potency,[2],26.9 µM (active)
same,outcome,[3],inactive
CNc1oc(-c2cccs2)nc1C#N,"activity change, negative = inhibition",[7],3.62% [at 17.2 µM] (inactive)
same,"activity, negative = inhibition",[8],-2.1% [at 17.2 µM] (inactive)
same,Potency,[9],> 20.6 µM (inactive)
COc1ccc(-n2c(C)c(C(C)=O)c3cc(O)ccc32)cc1,"activity change, negative = inhibition",[7],-14.7% [at 17.2 µM] (inactive)
same,"activity change, negative = inhibition",[10],1.89% [at 17.2 µM] (inactive)
same,Potency,[9],> 20.6 µM (inactive)
Cc1nc(NCCO)c2nc(-c3ccccc3)n(CCCN(C)C)c2n1,outcome,[11],inactive
Cc1nc(N2CCOCC2)c2nc(-c3ccccc3)n(CC3CCN(C)CC3)c2n1,outcome,[11],inactive
Cc1ccccc1NC(=O)CN1C(=O)N/C(=C\c2cccn2-c2cccc(C(=O)O)c2)C1=O,Potency,[12],28.2 µM (active)
same,Potency,[13],1.5 µM (active)
same,outcome,[14],inactive
same,Potency,[15],5.8 µM (active)
same,Potency,[16],16.8 µM (active)
same,Potency,[17],6.07 µM (active)
same,outcome,[18],inactive
same,Potency,[19],2.99 µM (active)
same,Potency,[20],16.9 µM (active)
same,Potency,[21],7.64 µM (active)
CC(C)(C)n1nc(Cc2cccc3ccccc23)c2c(N)ncnc21,"parasite growth, % of DMSO control",[22],23.2%
same,"parasite growth remaining, % of DMSO control (lower = more inhibition)",[23],58%
same,"parasite growth, % of control (lower = inhibition)",[24],52.6%
same,"growth, % of control",[25],12.7%
[2H]C([2H])(Nc1nc(-c2ccccc2C([2H])(C([2H])([2H])[2H])C([2H])([2H])[2H])ncc1C)c1ccc(-n2ccnn2)cc1,Potency,[26],inactive
same,Z-AUC,[27],-0.917 (inactive)
same,Z-AUC,[27]; measured here: PEO1 parental Z-AUC,-1.16
same,Z-AUC,[27]; measured here: PEO4 Z-AUC,-0.866
